Test results published in PubChem BioAssay (NCI).
Compounds without any hit were thinned out: in the full panel of roughly 79,000, 15% have a hit. A number with no mark means an inactive call. Active and inactive are the calls of the source. Cut-off read from the data, not from the text of the source: active = growth inhibition above about 70%; inactive = the rest.

Experiments:
[1] = NCI Yeast Anticancer Drug Screen. Data for the rad50 strain (AID 155);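 note: 0% = growth of vehicle-only cultures of the same strain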; settings: S. cerevisiae rad50 strain growth inhibition; at 50.0 µM; active compounds read high
In short: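 Vehicle-treated cultures provide the reference for the growth inhibition reported for compound-exposed, repair-deficient yeast.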

[2] = NCI Yeast Anticancer Drug Screen. Data for the mec2-1 strain (AID 157); settings: S. cerevisiae mec2-1 strain, at 50.0 µM, active compounds read high
In short: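 Mutant yeast (mec2-1) grown with compound; growth inhibition relative to vehicle control reported.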

[3] = NCI Yeast Anticancer Drug Screen. Data for the sgs1 mgt1 strain (AID 161);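 note: 0% = growth of cultures given vehicle only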; settings: S. cerevisiae sgs1 mgt1 strain, at 50.0 µM, active compounds read high
In short: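 This yeast growth screen uses a strain with defined DNA-repair lesions; compound-treated growth is compared with vehicle-treated growth.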

[4] = NCI Yeast Anticancer Drug Screen. Data for the cln2 rad14 strain (AID 165);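 note: 0% = growth equal to vehicle treated cultures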; settings: S. cerevisiae cln2 rad14 strain, at 50.0 µM, active compounds read high
In short: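 Readout is yeast growth inhibition versus vehicle-treated controls, using a strain with cln2 and rad14 alterations exposed to compound.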

[5] = NCI Yeast Anticancer Drug Screen. Data for the bub3 strain (AID 167); settings: S. cerevisiae bub3 mutant strain, at 50.0 µM, active compounds read high
In short: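 Mutant yeast screening strain plus compound; vehicle-treated cultures serve as the 0% inhibition reference.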

[6] = NCI Yeast Anticancer Drug Screen. Data for the mlh1 rad18 strain (AID 175); settings: S. cerevisiae mlh1 rad18 strain growth inhibition; at 50.0 µM; active compounds read high
In short: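 Genetically defined yeast (DNA repair-deficient) exposed to compounds; growth inhibition determined relative to vehicle.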

Structure (SMILES) | growth inhibition [1] | growth inhibition [2] | growth inhibition [3] | growth inhibition [4] | growth inhibition [5] | growth inhibition [6]
Cc1nnnn1C | -13.2% | -11.6% | -18.9% | -10.9% | -19.1% | -13.9%
NC(=O)C(Cl)(Cl)Cl | -6.6% | 9.25% | 6.1% | 4.95% | -5.65% | 12.4%
c1cc[n+]2c3c(sc2c1)CCC3 | 9.75% | -8.2% | -5.25% | -4.15% | -6.7% | -26.8%
CCOC(=O)C[CH2][Sn]([Cl])([Cl])[Cl] | 17.4% | 22.5% | 21.1% | 12.3% | 4.3% | 20.9%
CCN(CC)CCN1C(=O)NC(=O)C(CC)(c2ccccc2)C1=O (stereo not given) | 4.1% | 9.4% | -6% | 2.9% | 8.05% | 4.9%
CN1Cc2cc3cc4c(cc3nc2N(C)C1)OCCO4 | 1.5% | 12.2% | -1.5% | 11.4% | 8.9% | 15.1%
CC1(C)CN1C1=C(Br)C(=O)C(N2CC2(C)C)=C(Br)C1=O | 18.8% | 0.9% | 7.75% | 9.9% | -0.65% | 30.1%
O=C1NC(=O)C(CC(Br)CBr)(c2ccccc2)C(=O)N1 (stereo not given) | 16.6% | -1.45% | 20.8% | 11.4% | -0.75% | 11.2%
CCCN(CCC)C(=O)[S-].CCCN(CCC)C(=O)[S-].[Ni+2] | 35% | -6.25% | 33.4% | -38.6% | 2.7% | -3.5%
C/C(=N\N(C)C)C(CN1CCCCC1)C(c1ccccc1)c1c(O)c2ccccc2oc1=O (stereo not given) | -1.35% | -30.2% | -6.15% | 4.8% | 30.1% | -9%
O=C1C2CCC(C2)[CH]1[Hg][Cl] (stereo not given) | 99.4% (active) | 99.7% (active) | 99.5% (active) | 99% (active) | 99.3% (active) | 99.5% (active)
C=C(C)CCP(=S)(OCC)OCC | -27.9% | -18.3% | -24.2% | -22.7% | 5.45% | -3.45%
NC(=O)Cc1ccc([As]=O)cc1 (stereo not given) | 19.6% | 10.1% | 9.05% | 21% | 6.85% | 14.9%
C[CH2][Sn]([CH2]C)([n]1c(C)nc2ccccc21)[n]1c(C)nc2ccccc21 | -11.8% | 2.95% | -19.3% | 0.3% | 10.3% | -12.8%
C[N+](C)(C)Cc1cccc([N+](=O)[O-])c1 | -47.9% | -5.5% | -3.8% | -40.7% | -4% | 13.2%
OCCBr | -2.95% | -7.7% | -4.65% | -1.05% | -0.7% | -17.9%
CN(CC(N)=O)C(=O)N(CCCl)N=O | 7.8% | 1.6% | -11.5% | -18.7% | 1.55% | -41.5%
O=[P+](O)c1cc2ccccc2c2ccccc12 | -33% | 17.2% | -4.75% | -46.2% | -10.9% | 1.35%
S=P(NNc1ccccc1)(NNc1ccccc1)c1ccc(Cl)cc1 | 75.4% (active) | -33.1% | 81.9% (active) | 82.3% (active) | 34.6% | 83.2% (active)
CNc1cc(Cl)c(C#N)c(Cl)c1 | -2.6% | -2.7% | -0.7% | -39.2% | -24.6% | 9.25%
[CH3][Sn]([CH3])([CH3])[S]C(=S)N1CCOCC1 | 98.7% (active) | 90% (active) | 98.2% (active) | 94.2% (active) | 98.5% (active) | 98.5% (active)
C[N+]1(CC2CC2)C2CC(OC(=O)C(CO)c3ccccc3)CC1C1OC12 (stereo not given) | 11.1% | 23.9% | 10.7% | 9.55% | -0.6% | -33.5%
[Se]=[Nb]=[Se] | -5.8% | -6.55% | -18.3% | -5.1% | -27.1% | -28.5%
COC(=O)c1ccccc1NC(=O)C(=O)CC(=O)CC(c1ccccc1)c1c(O)c2ccccc2oc1=O (stereo not given) | -15.7% | -3.5% | 15.9% | 11.3% | 24.9% | 21.2%
COc1ccc(-c2nc(-c3ccc(N=Cc4ccc(N(CCCl)CCCl)cc4)cc3)cs2)cc1 | 58% | 11.4% | 57% | 27.1% | 11.5% | 42.6%
S=C(Nc1ccccc1)Nc1ccc(N(CCCl)CCCl)cc1 | 17.6% | 0% | 12.6% | -40.8% | 10.1% | 21.7%
CN(C/C=C/CN(C)N=O)N=O | 10.1% | 2.05% | 3.75% | -16.9% | 20.4% | 1.05%
CS(=O)(=O)CS(=O)(=O)OCCF | 5% | -12.4% | -10.6% | -9.55% | -29% | -33.2%
CC(C)(C)C1COP(=O)(Oc2ccccc2)OC1 (stereo not given) | 2.35% | 7.55% | -4.5% | -13.8% | 19.4% | 3.6%
C1OCN2CSCC12 (stereo not given) | 4% | 28.8% | 30.4% | 5.35% | 27.9% | 31.8%
